PubChem BioAssay (NCI)
The panel holds about 83,000 compounds, 20% with a hit somewhere; the sample as a whole holds those more often.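 Method: cells in 96-well plates; compound added at one concentration; 48 h incubation; percent growth measured; values under 10 scored active.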 A number with no mark means an inactive call. Active and inactive are the calls of the source.

Columns and labels:
Test in all cases: NCI-60 one-dose screen, 48 h (100 = growth as untreated, 0 = no growth, -100 = all killed)
Conditions in all cases: 10 µM unless noted
[1] = tested on: SR leukemia
[2] = tested on: RPMI-8226 leukemia
[3] = tested on: OVCAR-8 ovarian
[4] = tested on: OVCAR-5 ovarian
[5] = tested on: OVCAR-4 ovarian
[6] = tested on: SK-OV-3 ovarian
[7] = tested on: IGROV1 ovarian
[8] = tested on: OVCAR-3 ovarian
[9] = tested on: HS 578T breast
[10] = tested on: NCI/ADR-RES ovarian
[11] = tested on: T-47D breast
[12] = tested on: BT-549 breast
[13] = tested on: MDA-MB-435 melanoma
[14] = tested on: SW-620 colon
[15] = tested on: HCC-2998 colon
[16] = tested on: KM12 colon
[17] = tested on: MCF7 breast
[18] = tested on: HCT-116 colon

Structure (SMILES)	growth [1]	growth [2]	growth [3]	growth [4]	growth [5]	growth [6]	growth [7]	growth [8]	growth [9]	growth [10]	growth [11]	growth [12]	growth [13]	growth [14]	growth [15]	growth [16]	growth [17]	growth [18]
Clc1ccc(OCc2nc(-c3ccccc3)n[nH]2)c(Cl)c1	97.1%	94%	96.5%	99.7%	98.1%	80.9%	97.6%	108%	88.6%	101%	95.6%	100%	97.7%	97%	99.8%	101%		
COc1ccc(/C=C/C(=O)c2ccc(Oc3ncnc4ccccc34)cc2)cc1OC	16.7%	0.391% (active)	85.1%	92.9%	70.4%	91.1%	33.5%	43.8%	88.5%	80.3%	52.3%	60.6%	39.1%	32.2%	29.1%	22.6%	8.88% (active)	-42.6% (active)
C=C1C(=O)O[C@H]2[C@H]1CC/C(COC(=O)c1ccc(C#N)cc1)=C\CC[C@@]1(C)O[C@@H]21	-10% (active)	-35.8% (active)	1.03% (active)	34.5%	35.9%	106%	7.59% (active)	-10.7% (active)	70%	54.5%	-16.2% (active)	29.7%	24%	-27.7% (active)	91.1%	84.8%	0.298% (active)	-60.3% (active)
O=c1c2ccccc2sc2c(NCCCNCCO)nc3ccccc3c12	-25.9% (active)	-14.8% (active)	17.7%	76.3%	60.4%	69.4%	27%	35.2%	34%	31.5%	65.9%	72.3%	5.01% (active)	-62.4% (active)	-49.2% (active)	6.31% (active)	-72.9% (active)	-57.5% (active)
CCCCNC(=O)Oc1ccc(/C(=C(/CC)Cc2ccccc2)c2ccc(OCCCN(C)C)cc2)cc1	22%	42.8%	87%	85.6%	74.8%	97.6%	71.1%	85.2%	84.4%	87.2%	60.7%	95.4%	83.3%	77.3%	88.3%	78.3%	27.9%	67.9%
O=C(O)c1cccc2oc(-c3ccccc3O)nc12	47.6%	50.4%	31.9%	74.7%	20.8%	58.4%	60.5%	15.5%	80.4%	19.8%	52.2%	75.5%	71.3%	47.3%	44.7%	46%	59.1%	36.8%
CC(C)(C)OC(=O)N1CC(Cn2cc(C(F)(F)F)c3c(Cl)ncnc32)C1	-60.9% (active)	-48.4% (active)	-72.4% (active)	112%	81.6%	-24.4% (active)	-79.1% (active)	-49.9% (active)	-9.74% (active)	77.7%	42.6%	-91.1% (active)	-83.4% (active)		-89.2% (active)	-50.4% (active)	-32.7% (active)	-84.5% (active)
COc1cc(Cn2cc3c(c2)-c2onc(CO)c2CC3)cc(OC)c1OC	71.8%	79.1%	98.7%	103%	98%	112%	96.6%	99.4%	80.3%	93.8%	93.2%	98.6%	72%	87%		90.9%	86.8%	84%
Nc1c(C(=O)O)[nH]c(=O)[nH]c1=O	90.2%	99.9%	108%	105%	111%	102%	112%	105%	102%	108%	104%	107%	108%	108%		106%	95.6%	96.8%
Nc1nc(Nc2ccc(OCc3cccc(F)c3)cc2)c2c(n1)[nH]c1ccc(O)cc12	-48.3% (active)	-37.5% (active)	-61.7% (active)	0.474% (active)	-62.2% (active)	-1.21% (active)	-21.8% (active)	-86.4% (active)	-21.9% (active)	32.3%	-59.8% (active)	-84.9% (active)	-41% (active)	-49.5% (active)	-17.6% (active)	-48% (active)	-82.7% (active)	-97.1% (active)
COc1cc(/C=C\c2cc(/C=C\c3ccc(O)c(OC)c3)n(C(=O)CNc3ccccc3OC)n2)ccc1O	2.38% (active)	80.1%	84.6%	102%	84.2%	83.8%	90.5%	59.7%	49.8%	54.4%	91.8%	66%	6.34% (active)	36.4%	112%	46.2%		
CCOC(=O)c1[nH]c(-c2ccc(Cl)cc2)cc1-c1cccnc1	12.9%	4.59% (active)	39.3%	47.3%	51.1%	7.46% (active)	43.9%	-7.92% (active)	16.3%	12.1%	5.56% (active)	29.4%	-38% (active)		29.9%	19.8%	22.2%	9.8% (active)
COc1ccc(CNc2nc3ccccc3c3c(=O)c4ccccc4sc23)cc1OC	65.3%	87.3%	64.8%	97.2%	62.1%	81.9%	80.6%	82.6%	65.8%	74.3%	93.5%	103%	91.7%	73.7%		79.8%	73.9%	68.8%
N#Cc1c(N)nc(Cl)c(C#N)c1C(=O)c1ccccc1	-17.6% (active)	-17.6% (active)	36.8%	91.2%	96.7%	74.5%	32.1%	50.4%	71%	81.4%	42.4%	24.9%	14.6%		76.5%	28%	18.9%	30.2%
O=C1OC(c2ccc(-c3ccccc3)cc2)=C/C1=C/C=C/c1ccccc1	98.3%	95%	103%	91.3%	95%	102%	99%	99.3%	86.9%	114%	101%	111%	106%	97%		103%	87.9%	88%
O=C(Nc1ccc(Cl)c(Cl)c1)Nc1ccc(Cl)c([N+](=O)[O-])c1	-25.2% (active)	-36.2% (active)	10.9%	11.9%	27.1%	-11.7% (active)	15.8%	6.38% (active)	7.04% (active)	-7.67% (active)	-2.12% (active)	-9.25% (active)	7.8% (active)		2.28% (active)	2.33% (active)	0.367% (active)	1.83% (active)
CCOc1ccccc1C(=O)N1CCN(c2cc(Cl)cc(Cl)c2)CC1	6.79% (active)	1.53% (active)	11.2%	46.6%	31.7%	25.8%	13.8%	-22.7% (active)	41.3%	14.5%	49%	-13.2% (active)	-12.8% (active)	22.9%		8.79% (active)	15.2%	-6.57% (active)
